Laboratory results taken from PubChem BioAssay.
Activity calls are given as the source filed them.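 Rule for the calls: active = normalized viability below 100% at a tested concentration; inactive = the rest.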

Assay: ovarian cancer cell viability with rucaparib, profiling panel, oncology-focused library, rucaparib conditional (AID 1508598)
Conditions: patient-derived ovarian cancer cells, CellTiter-Glo viability, 144 h, stronger effect = lower value
[1] = at 0.000305 µM, OCI-C5x cells, with rucaparib 10 µM, 100% = cells with rucaparib alone
[2] = at 0.000305 µM, OCI-C5x cells, without rucaparib
[3] = at 0.000305 µM, OCI-P5x cells, with rucaparib 20 µM, 100% = cells with rucaparib alone
[4] = at 0.000305 µM, OCI-P5x cells, without rucaparib
[5] = at 0.00122 µM, OCI-C5x cells, with rucaparib 10 µM, 100% = cells with rucaparib alone
[6] = at 0.00122 µM, OCI-C5x cells, without rucaparib
[7] = at 0.00122 µM, OCI-P5x cells, with rucaparib 20 µM, 100% = cells with rucaparib alone
[8] = at 0.00122 µM, OCI-P5x cells, without rucaparib
[9] = at 0.00488 µM, OCI-C5x cells, with rucaparib 10 µM, 100% = cells with rucaparib alone
[10] = at 0.00488 µM, OCI-C5x cells, without rucaparib
[11] = at 0.00488 µM, OCI-P5x cells, with rucaparib 20 µM, 100% = cells with rucaparib alone
[12] = at 0.00488 µM, OCI-P5x cells, without rucaparib
[13] = at 0.0195 µM, OCI-C5x cells, with rucaparib 10 µM, 100% = cells with rucaparib alone
[14] = at 0.0195 µM, OCI-C5x cells, without rucaparib
[15] = at 0.0195 µM, OCI-P5x cells, with rucaparib 20 µM, 100% = cells with rucaparib alone
[16] = at 0.0195 µM, OCI-P5x cells, without rucaparib
[17] = at 0.0781 µM, OCI-C5x cells, with rucaparib 10 µM, 100% = cells with rucaparib alone
[18] = at 0.0781 µM, OCI-C5x cells, without rucaparib
[19] = at 0.0781 µM, OCI-P5x cells, with rucaparib 20 µM, 100% = cells with rucaparib alone
[20] = at 0.0781 µM, OCI-P5x cells, without rucaparib
[21] = at 0.313 µM, OCI-C5x cells, with rucaparib 10 µM, 100% = cells with rucaparib alone
[22] = at 0.313 µM, OCI-C5x cells, without rucaparib
[23] = at 0.313 µM, OCI-P5x cells, with rucaparib 20 µM, 100% = cells with rucaparib alone
[24] = at 0.313 µM, OCI-P5x cells, without rucaparib
[25] = at 1.25 µM, OCI-C5x cells, with rucaparib 10 µM, 100% = cells with rucaparib alone
[26] = at 1.25 µM, OCI-C5x cells, without rucaparib
[27] = at 1.25 µM, OCI-P5x cells, with rucaparib 20 µM, 100% = cells with rucaparib alone
[28] = at 1.25 µM, OCI-P5x cells, without rucaparib
[29] = at 5 µM, OCI-C5x cells, with rucaparib 10 µM, 100% = cells with rucaparib alone
[30] = at 5 µM, OCI-C5x cells, without rucaparib
[31] = at 5 µM, OCI-P5x cells, with rucaparib 20 µM, 100% = cells with rucaparib alone
[32] = at 5 µM, OCI-P5x cells, without rucaparib

Measured: viability

CC#C[C@@]1(O)CC[C@H]2[C@@H]3CCC4=CC(=O)CCC4=C3[C@H](c3ccc(N(C)C)cc3)C[C@@]21C
inactive: [1] 124% | [2] 104% | [5] 112% | [6] 114% | [9] 122% | [10] 108% | [13] 118% | [14] 110% | [17] 122% | [18] 111% | [21] 113% | [22] 118% | [25] 121% | [26] 118% | [29] 162% | [30] 140%
active: [3] 88.4% | [4] 89.8% | [7] 88.8% | [8] 94.8% | [11] 93.3% | [12] 95% | [15] 86.7% | [16] 87.4% | [19] 84.5% | [20] 86.4% | [23] 83.6% | [24] 89.9% | [27] 87.2% | [28] 91% | [31] 72.1% | [32] 89.7%

CO[C@H]1C[C@H]2CC[C@@H](C)[C@@](O)(O2)C(=O)C(=O)N2CCCC[C@H]2C(=O)O[C@H]([C@H](C)C[C@@H]2CC[C@H](OC(=O)C(C)(CO)CO)[C@H](OC)C2)CC(=O)[C@H](C)/C=C(\C)[C@@H](O)[C@@H](OC)C(=O)[C@H](C)C[C@H](C)/C=C/C=C/C=C/1C
active: [1] 93.5% | [2] 93.2% | [3] 85% | [4] 85% | [5] 97% | [6] 95.7% | [7] 77.3% | [8] 69.5% | [9] 88.7% | [10] 91.6% | [11] 71.8% | [12] 56.9% | [13] 93.2% | [14] 88.2% | [15] 71% | [16] 58.4% | [17] 93.3% | [18] 84.7% | [19] 70.8% | [20] 56.6% | [21] 96.4% | [22] 87.6% | [23] 71.6% | [24] 57.7% | [26] 95.8% | [27] 77% | [28] 55.6% | [29] 93.4% | [30] 88% | [31] 59.8% | [32] 54.1%
inactive: [25] 100%

CCC(C)(C)C(=O)O[C@@H]1C[C@@H](C)C=C2C=C[C@H](C)[C@@H](CC[C@@H]3C[C@@H](O)CC(=O)O3)[C@H]21
active: [11] 96.9% | [13] 95.4% | [15] 94.2% | [17] 76.6% | [18] 70.9% | [19] 72.4% | [20] 66.6% | [21] 36% | [22] 32% | [23] 13.1% | [24] 14.5% | [25] 24.2% | [26] 27.2% | [27] 7.81% | [28] 7.43% | [29] 8.07% | [30] 7.81% | [31] 5.14% | [32] 3.59%
inactive: [1] 109% | [2] 119% | [3] 102% | [4] 113% | [5] 108% | [6] 113% | [7] 110% | [8] 115% | [9] 112% | [10] 110% | [12] 110% | [14] 112% | [16] 101%

CC(=O)OCC(=O)[C@]1(O)[C@H](C)C[C@H]2[C@@H]3CCC4=CC(=O)C=C[C@]4(C)[C@]3(F)[C@H](O)C[C@@]21C
active: [16] 99.6% | [20] 98.1% | [24] 94.5% | [27] 97.6% | [28] 94.3% | [31] 88.4% | [32] 84.6%
inactive: [1] 119% | [2] 119% | [3] 107% | [4] 108% | [5] 121% | [6] 125% | [7] 105% | [8] 106% | [9] 131% | [10] 122% | [11] 110% | [12] 105% | [13] 124% | [14] 123% | [15] 109% | [17] 118% | [18] 112% | [19] 104% | [21] 113% | [22] 113% | [23] 100% | [25] 122% | [26] 123% | [29] 115% | [30] 110%

COc1cccc(-c2cc(F)ccc2[C@H]2Cc3nc(N)nc(C)c3C(=O)N2)n1
active: [11] 53.5% | [12] 34.2% | [13] 93.9% | [14] 41.2% | [15] 16.9% | [16] 8.17% | [17] 23.6% | [18] 13.1% | [19] 10.3% | [20] 7.46% | [21] 11.3% | [22] 8.63% | [23] 6.73% | [24] 5.16% | [25] 10.2% | [26] 7.01% | [27] 5.14% | [28] 4.54% | [29] 9.37% | [30] 7.01%
inactive: [1] 108% | [2] 122% | [3] 108% | [4] 113% | [5] 117% | [6] 135% | [7] 101% | [8] 112% | [9] 134% | [10] 141%
